Assay results taken from PubChem BioAssay (NCI).
Values joined by “and” are separate entries in the source; they are usually repeats but may differ in a detail not shown here. Equal entries are not always repeated. Compounds without any hit were thinned out: in the full panel of roughly 83,000, 20% have a hit.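 A percent growth of 40 corresponds to 60% growth inhibition; 0 means no net growth; -100 means all cells died. Active threshold: below 10.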 Values without a mark were called inactive. Active and inactive are the calls of the source.

Each compound was assayed on MDA-MB-468 breast (assay: NCI-60 one-dose screen, 48 h (100 = growth as untreated, 0 = no growth, -100 = all killed)). Conditions: 10 µM unless noted.
With `CC(C)(O)CC(=O)NCCn1ccc2ncnc(Nc3ccc(Oc4cccc(C(F)(F)F)c4)c(Cl)c3)c21` the growth was -43.8% (active).
`CC(CN=Cc1ccccc1O)N=Cc1ccccc1O` (centres undefined) was tested, and the growth was 115% and 98%.
With `N#C/C(=C\c1ccc([N+](=O)[O-])cc1)n1nnc2cc(F)c(F)cc21` the growth was -40% (active).
`Cc1csc(N/N=C/c2ccncc2)n1` showed a growth of 107%.
`COC(=O)CNc1nc(N(C)O)nc(N(C)O)n1` was tested, and the growth was 30.6%.
With `COc1c(Cl)cc(Cl)c2ccc(C=C3C(=O)N(C)C(=O)N(C)C3=O)nc12` the growth was 107%.
In the case of `CC(=O)c1c(C)[nH]c(-c2nc3ccc(N4CCN(C)CC4)cc3[nH]2)c1-c1ccc(N(C)C)cc1`, the growth is reported as 21%.
Compound `O=C(NNc1nc2cc(F)ccc2n2cncc12)c1cnccn1` has a growth of 31.7%.
Compound `COc1cc(Nc2ncccc2NC(=O)c2cn(Cc3cccc(Oc4ccccc4)c3)nn2)cc(OC)c1` has a growth of 65.9%.
Compound `O=C(Nc1cccc2cccnc12)c1cc(C(=O)c2ccc(Cl)cc2)n2ccc(-c3ccncc3)cc12` has a growth of 108%.
For `CCNC(=O)N1CCc2cc(OC)c(OCCc3ccc(OC)nc3)cc2C1c1ccc(OC)cc1C` (centres undefined), the growth was 26.7%.
In the case of `COc1ccc(Sc2[nH]c(C(C)=O)c3ccccc23)cc1`, the growth is reported as -6.04% (active).
`COc1cc(-c2nc(-c3ccccc3)[nH]c2-c2ccnc(NCCCNS(=O)(=O)c3ccc(C(F)(F)F)cc3)n2)ccc1Cl` was tested, and the growth was 14% and 41.9%.
With `CN(C)CCCn1c2c(c3ncccc3c1=O)C(=O)c1ccccc1-2` the growth was 31.7%.
